Measured values taken from PubChem BioAssay (Tox21).
Results filed as inconclusive are left out. Unmarked numbers belong to inactive results. Activity calls are given as the source filed them. Calls come from the whole dose curve; as a rule, active = well fitted activation curve with a large enough effect in the signal ratio in the repeat runs (not every such curve was filed as active); inconclusive = weak or mixed curves, or effect the other way; inactive = no such curve, though single readings can be large or run the other way; the % refers to the signal ratio.

Target: Peroxisome proliferator-activated receptor gamma (Homo sapiens) (UniProt P37231)
Sequence (P37231 whole entry, looked up): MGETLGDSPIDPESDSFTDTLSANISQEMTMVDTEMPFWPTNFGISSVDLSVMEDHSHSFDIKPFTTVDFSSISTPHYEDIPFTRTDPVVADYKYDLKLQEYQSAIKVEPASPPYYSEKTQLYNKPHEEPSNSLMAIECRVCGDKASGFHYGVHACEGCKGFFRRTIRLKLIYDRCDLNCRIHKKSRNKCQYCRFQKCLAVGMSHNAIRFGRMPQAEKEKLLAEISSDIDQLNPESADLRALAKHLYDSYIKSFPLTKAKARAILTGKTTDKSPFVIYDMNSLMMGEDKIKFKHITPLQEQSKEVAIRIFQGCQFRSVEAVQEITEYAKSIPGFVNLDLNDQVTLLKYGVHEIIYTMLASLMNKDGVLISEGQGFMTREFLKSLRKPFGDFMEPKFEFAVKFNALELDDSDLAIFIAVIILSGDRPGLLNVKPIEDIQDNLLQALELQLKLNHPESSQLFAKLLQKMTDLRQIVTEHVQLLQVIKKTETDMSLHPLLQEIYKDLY
Experiment: qHTS assay to identify small molecule agonists of the peroxisome proliferator-activated receptor gamma (PPARg) signaling pathway (AID 743094)
Conditions: HEK293H PPARg-UAS-bla, beta-lactamase FRET ratio, 17 h; series mostly up to 57 µM; activation: at the top concentration
Source text: U.S. Tox21 Program National Center for Advancing Translational Sciences [NCATS] NIH Chemical Genomics Center [NCGC] U.S. Environmental Protection Agency [EPA] National Institutes of Environmental Health Sciences [NIEHS] National Toxicology Program [NTP] U.S. Food and Drug Administration [FDA] Tox21 Assay Overview: The peroxisome proliferator-activated receptors (PPARs) are lipid-activated transcription factors of the nuclear receptor superfamily with three distinct subtypes namely PPAR alpha, PPAR delta (also called PPAR beta) and PPAR gamma (PPARg). All these subtypes heterodimerize with Retinoid X receptor (RXR) and these heterodimers regulate transcription of various genes. PPAR-gamma receptor (glitazone receptor) is involved in the regulation of glucose and lipid metabolism. To identify the compounds that activate PPAR-gamma signaling, GeneBLAzer PPAR gamma UAS-bla HEK293H cell line (Invitrogen, Carlsbad, CA, USA) containing a beta-lactamase reporter gene under control of the control of an upstream activator sequence (UAS) stably integrated into HEK293H cells was used to screen Tox21 compound library.
Tox21 Assay Protocol Summary: PPARg-bla cells were dispensed at 3000 cells/6uL/well in 1536-well black wall/clear bottom plates using a Multidrop Combi (Thermo Fisher Scientific, Waltham, MA) dispenser. After the assay plates were incubated at 37C and 5% CO2 for 5 h, 23 nL of compounds dissolved in DMSO, positive controls or DMSO only was transferred to the assay plate by a Pintool station (Kalypsys, San Diego, CA). The assay plates were incubated at 37C for 17 h. After 1 uL of LiveBLAzerTM B/G FRET substrate was added using a Bioraptr Flying Reagent Dispenser (FRD) workstation (Beckman Coulter, Indianapolis, IN, USA), the plates were incubated at room temperature for 1 h, and fluorescence intensity was measured by an Envision plate reader (PerkinElmer, Shelton, CT).
% is set by controls: 0 for no effect and ±100 for the full control effect.

SMILES | outcome | activation
O=[N+]([O-])c1ccccc1 | inactive | –
CNC(=O)Oc1ccccc1OC(C)C | inactive | –
Nc1ccc(Oc2ccc(N)cc2)cc1 | inactive | –
Nc1c(Cl)c(Cl)nc(C(=O)O)c1Cl | inactive | –
CN(N=O)c1ccccc1 | inactive | –
CCC(C)(CC)c1cc(NC(=O)c2c(OC)cccc2OC)on1 | – | -7.67% [at 78.9 µM]
COC(=O)c1ccccc1N | – | 0.769%
O=C(O)c1ccccn1 | inactive | –
CC(C)(C)OOC(=O)c1ccccc1 | inactive | –
CCC[CH2][Sn]([Cl])([Cl])[Cl] | inactive | –
CON(C)C(=O)Nc1ccc(Cl)c(Cl)c1 | inactive | –
Cc1ccc(N)cc1N | inactive | –
COc1ccc2c3c1O[C@H]1[C@@H](O)C=C[C@H]4[C@@H](C2)N(C)CC[C@@]341 | inactive | –
CCCCOC(=O)c1ccccc1C(=O)OCCCC | inactive | –
O=S(=O)(c1ccc(Cl)cc1)c1cc(Cl)c(Cl)cc1Cl | – | 6.35%
ClCCBr | inactive | –
c1ccc(OP(Oc2ccccc2)Oc2ccccc2)cc1 | inactive | –
COP(N)(=O)SC (stereo not given) | inactive | –
Cc1[nH]c(=O)n(C(C)(C)C)c(=O)c1Cl | inactive | –
OC(O)C(Cl)(Cl)Cl | inactive | –

SMILES | outcome | activation
COC(=O)c1ccccc1C(=O)OC | inactive | –
Clc1ccc(Cl)cc1 | inactive | –
Nc1ccc(Cc2ccc(N)cc2)cc1 | inactive | –
CCOP(=S)(OCC)Oc1cnc2ccccc2n1 | – | 0.0971%
CN(C)[C@@H]1C(=O)C(C(N)=O)=C(O)[C@@]2(O)C(=O)C3=C(O)c4c(O)cccc4[C@@](C)(O)[C@H]3C[C@@H]12 | – | 0.768% [at 26.2 µM]
O=c1[nH]c(=O)[nH]c(=O)[nH]1 | inactive | –
Oc1ccccc1Cl | inactive | –
Cn1cc(-c2ccccc2)c(=O)c(-c2cccc(C(F)(F)F)c2)c1 | inactive | –
Cc1ccc([N+](=O)[O-])cc1C | inactive | –
CCNc1nc(NC(C)(C)C)nc(SC)n1 | inactive | –
[O-][Cl+2]([O-])O | inactive | –
CCOC(=O)c1ccccc1C(=O)OCC | inactive | –
COC(=O)NS(=O)(=O)c1ccc(N)cc1 | inactive | –
C1CN2CCN1CC2 | inactive | –
CC(C)=C[C@@H]1[C@@H](C(=O)OCc2coc(Cc3ccccc3)c2)C1(C)C | inactive | –
O=[N+]([O-])c1ccc(Oc2ccc(Cl)cc2Cl)cc1 | inactive | –
O=Cc1cccc(Oc2ccccc2)c1 | inactive | –
CC(C#N)CCC#N (stereo not given) | inactive | –
ClCc1cccnc1 | inactive | –
CCCCN(CCCC)SN(C)C(=O)Oc1cccc2c1OC(C)(C)C2 | – | 0.907% [at 78.9 µM]
